Screening results as filed in PubChem.
KCNQ2 pot: potentiators of rat KCNQ2 potassium channel | CHO-K1 KCNQ2, FluxOR thallium flux fluorescence; active compounds read high | B-score at 10 µM | 310,000 compounds, 0.54% hits;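 active = fluorescence ratio B-score at least 3 SD of library B-scores, with initial fluorescence B-score within 3 of them, cut at about 5.3 in these data; same plate scores as AID 2156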;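 note: B-score of peak minus minimum over baseline fluorescence ratio after K+ and Tl+ stimulus; positive B-score means potentiation of KCNQ2 with more thallium influx and brighter signal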
KCNQ2 block: rat KCNQ2 potassium channel inhibitors, primary screen, cell-based, CHO-K1, FluxOR thallium flux, B-score; B-score at 10 µM; AID 2156, 2009; 20 min; active compounds read low; Potassium voltage-gated channel subfamily KQT member 2 (Rattus norvegicus), O88943; 310,000 compounds, 1.1% hits;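 active = fluorescence ratio B-score at most minus 3 library SDs, with starting brightness B-score within 2 library SDs, cut at about -5.5 in these data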
Kir21 confirm: mouse Kir2.1 channel blockers, retest, confirmation, cell-based, FluxOR thallium flux, duplicate; shares compounds with KCNQ2 pot; Kir2.1-expressing cells, FluxOR thallium flux fluorescence; active compounds read low; Tl flux remaining, % of negative control (active compounds read low), % at 10 µM; 2,300 compounds, 41% hits; AID 2032, 2009;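 active = Primary-screen hit whose thallium flux fell at least 3 control SD below untreated wells in both duplicates, with normal baseline fluorescence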;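 note: 0% = blank wells without stimulus and 100% = stimulated no-compound controls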
HEK293 ctr: parental HEK293 activity in Kir2.1 inhibitor counter-screen | shares compounds with KCNQ2 pot | parental HEK293 cells, FluxOR thallium flux fluorescence; 0% = unstimulated blank wells | FluxOR signal as % of negative control (100 = no effect), % at 10 µM | 2,300 compounds, 19% hits | AID 2105;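 active = dye signal at least 3 control SD above or below untreated wells in both duplicates, raw fluorescence within 3, either direction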;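 note: percent is based on the flux ratio of peak minus minimum fluorescence over baseline F0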
CHO-K1 Tl ctr: nonspecific thallium flux increase in parental CHO-K1, confirmation, counter-screen for KCNQ2 potentiator project, cell-based, FluxOR thallium flux, duplicate | shares compounds with KCNQ2 pot | parental CHO-K1 cells, FluxOR thallium flux fluorescence; zero = vehicle mean+3SD, 100% = vehicle-minus-blank window | activity increase over 3SD of controls, % at 10 µM | 1,200 compounds, 43% hits | AID 2282, 2010;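 active = signal rise of at least 3 SD above the untreated control mean, in both duplicate wells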;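 note: counter screen of KCNQ2 potentiator hits so any rise reflects channel-independent effects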
KCNQ1 pot spec: human KCNQ1 channel potentiation off-target, confirmation, selectivity assay for KCNQ2 potentiator project, cell-based, CHO, FluxOR thallium flux; activation over 3SD threshold, % at 10 µM; AID 2283, 2010; 1,200 compounds, 28% hits; shares compounds with KCNQ2 pot; CHO KCNQ1 stable, FluxOR thallium flux fluorescence; beyond 3SD, as % of vehicle-control signal;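 active = fluorescence ratio rise of at least 3 SD of vehicle wells above their mean, in both replicate wells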;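 note: 0% = vehicle mean plus 3 SD and 100% = vehicle minus unstimulated blank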
Target sequence (P51787 whole entry, looked up): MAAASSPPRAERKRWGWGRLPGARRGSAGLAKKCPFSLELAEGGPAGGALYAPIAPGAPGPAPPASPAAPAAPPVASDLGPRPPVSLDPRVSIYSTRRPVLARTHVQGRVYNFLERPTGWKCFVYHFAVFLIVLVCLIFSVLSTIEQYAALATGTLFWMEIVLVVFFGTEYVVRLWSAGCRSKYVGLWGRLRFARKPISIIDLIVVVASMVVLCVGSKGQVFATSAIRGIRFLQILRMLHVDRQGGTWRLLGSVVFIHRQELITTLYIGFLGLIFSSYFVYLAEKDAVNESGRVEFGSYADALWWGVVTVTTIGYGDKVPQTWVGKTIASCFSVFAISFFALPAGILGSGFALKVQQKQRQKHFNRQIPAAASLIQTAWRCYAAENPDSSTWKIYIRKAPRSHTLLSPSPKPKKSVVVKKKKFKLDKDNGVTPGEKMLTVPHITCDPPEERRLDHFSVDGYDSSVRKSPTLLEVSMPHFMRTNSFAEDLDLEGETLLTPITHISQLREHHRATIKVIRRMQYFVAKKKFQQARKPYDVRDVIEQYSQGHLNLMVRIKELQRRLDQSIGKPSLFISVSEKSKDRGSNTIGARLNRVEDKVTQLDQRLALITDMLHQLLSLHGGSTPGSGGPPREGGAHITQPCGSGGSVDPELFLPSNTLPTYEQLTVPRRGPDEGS
KCNQ2 pot confirm: rat KCNQ2 channel potentiators, confirmation, cell-based, CHO, FluxOR thallium flux, duplicate. 1,200 compounds, 68% hits. CHO-KCNQ2 cells, FluxOR thallium flux fluorescence. shares compounds with KCNQ2 pot. potentiation, less the hit threshold, % at 10 µM;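 active = fluorescence ratio rising 3 SD or more over the vehicle control mean in both replicates, plus primary screen hit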;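 note: peak minus minimum thallium fluorescence divided by baseline after K/Tl stimulus; 0% = vehicle mean plus 3 SD and 100% = vehicle minus unstimulated blank difference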
Kir2-1 sel: mouse Kir2.1 channel activation off-target, confirmation, selectivity assay for KCNQ2 potentiator project, cell-based, HEK293, FluxOR thallium flux; shares compounds with KCNQ2 pot; HEK293 Kir2.1, FluxOR thallium flux fluorescence; activity over 3SD threshold, % at 10 µM; 1,200 compounds, 2% hits; AID 2345, 2010;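 active = fluorescence ratio rise of at least 3 SD above the vehicle-control mean, seen in both replicates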;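 note: 0% = vehicle mean plus 3 SD and 100% = vehicle minus no-stimulus blank window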
KCNQ2 W236L MoA: potentiators of retigabine-insensitive KCNQ2 W236L, mechanism study for KCNQ2 potentiator project, cell-based, rat KCNQ2 W236L, CHO, automated patch clamp. shares compounds with KCNQ2 pot. AID 2558, 2010. current increase over 3SD of negative controls (%), active compounds read high, % at 25 µM. 940 compounds, 10% hits. automated patch clamp current;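 active = current increase at least 3 SD of the untreated controls above them in both duplicate recordings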
* hit, by the source's call; i = inactive; x = no result given. Sampled rows, rich in hits. Any-hit rate of the full collection: about 1.6%.

SMILES	KCNQ2 pot	KCNQ2 block	Kir21 confirm	HEK293 ctr	others
O=C(Nc1ccc(NS(=O)(=O)c2ccc([N+](=O)[O-])cc2)cc1)c1ccco1	x	i	x	x
Cc1[nH][nH]c(=O)c1C(c1ccc(Cl)cc1)c1c(C)[nH][nH]c1=O	0.02	i	x	x
CCCCn1c(-c2ccccc2)cnc1SCC(=O)NCCc1ccc(OC)c(OC)c1	x	i	56%*	i
CC(=O)N1CCOc2ccc(S(=O)(=O)N3CC(C)CC(C)C3)cc21 (stereo not given)	x	i	x	x
O=C(CN1CCc2ccccc2C1)Nc1ccc(F)cc1F	x	i	x	x
CCOC(=O)C1CCN(C2=C(NS(=O)(=O)c3ccc(Cl)cc3)C(=O)c3ccccc3C2=O)CC1	x	i	x	x
Fc1cccc2sc(Nc3nc4c(F)cccc4s3)nc12	1.3	i	i	i
CCN1CCN(c2oc(COc3ccc(Cl)cc3)nc2C#N)CC1	x	i	x	x
CCSC(=S)c1c(C)[nH]n(-c2ccccc2)c1=O	7*	i	i	222%*	CHO-K1 Tl ctr=-21;KCNQ1 pot spec=-9;KCNQ2 pot confirm=-4;Kir2-1 sel=-28;KCNQ2 W236L MoA=i
O=C(NCCn1cccn1)C1CCC(=O)N(CCc2ccccc2)C1 (stereo not given)	x	i	x	x
COc1ccc(CNCC(O)(c2ccccc2)c2ccc(F)cc2)cc1 (stereo not given)	x	i	42%*	i
Cc1onc(-c2c(Cl)cccc2Cl)c1C(=O)ONC(=O)c1ccccc1	0.73	i	x	x
CCOC(=O)C(C)Sc1nc2c(cnn2-c2ccc(F)cc2)c(=O)[nH]1 (stereo not given)	x	i	x	x
COc1ccc(-c2[nH]ncc2CNC(C)CCn2cccn2)cc1F (stereo not given)	1.8	i	x	x
CCCOc1ccc(-c2c(C(=O)N/N=C/C3CCCCC3)nnn2-c2nonc2N)cc1	1	i	x	x
S=c1[nH]c2cc(Cl)ccc2s1	18*	i	i	552%*	CHO-K1 Tl ctr=10*;KCNQ1 pot spec=-12;KCNQ2 pot confirm=54*;Kir2-1 sel=2.3*;KCNQ2 W236L MoA=i
Cc1sc(NC(=O)CN2CCOCC2)c(C(=O)c2ccccc2)c1C	x	i	x	x
CCc1ccccc1N(C)S(=O)(=O)c1ccc(-c2cc(C)no2)s1	x	i	x	x
NC(=O)CC(NC(=O)Cc1ccc(Br)cc1)c1ccc(N2CCC(N3CCCCC3)CC2)c([N+](=O)[O-])c1 (stereo not given)	0.01	i	x	x
CCCOc1cccc(C2C(C(=O)c3cccs3)=C(O)C(=O)N2Cc2cccnc2)c1 (stereo not given)	1.1	i	x	x
COc1ccc(CC(=O)Nc2ccc(N3CCCC3)c(C)c2)cc1	6.8*	i	34%*	i	CHO-K1 Tl ctr=9.8*;KCNQ1 pot spec=57*;KCNQ2 pot confirm=22*;Kir2-1 sel=-99;KCNQ2 W236L MoA=i
CCOc1cccc(CNCc2cccnc2)c1OCc1ccccc1	1.3	i	45%*	i
CCOC(=O)N1CCN(CC(O)COc2ccccc2C(C)C)CC1 (stereo not given)	0.55	i	x	x
COC(=O)c1cc2nc(-c3ccccc3)cc(C)n2n1	1.6	i	x	x
COc1cccc(N=Nc2c(N)[nH]n3c(=O)cc(-c4ccccc4)nc23)c1	5.9*	i	i	i	CHO-K1 Tl ctr=-7;KCNQ1 pot spec=-19;KCNQ2 pot confirm=-9;Kir2-1 sel=-24
SMILES	KCNQ2 pot	KCNQ2 block	Kir21 confirm	HEK293 ctr	others
O=C(CN1CCCc2ccccc21)NCCc1ccc(F)cc1	x	i	46%*	i
Cc1ccccc1-n1c(-c2ccc(=O)[nH]n2)n[nH]c1=S	1.9	i	x	x
CCOc1ccc(/C(O)=C2/C(=O)C(=O)N(c3ccccn3)C2c2ccc(F)cc2)c(C)c1 (stereo not given)	x	i	x	x
N/C(=N\OC(=O)CCC1CCCCC1)c1cccc([N+](=O)[O-])c1	11*	i	i	i	CHO-K1 Tl ctr=24*;KCNQ1 pot spec=-15;KCNQ2 pot confirm=30*;Kir2-1 sel=-39;KCNQ2 W236L MoA=i
Cc1cc(C(=O)NNC(=O)c2ccc(C)s2)c(C)o1	0.27	i	x	x
O=C(CCC1CCCC1)NNC(=O)c1cccc(Cl)c1	6.1*	i	i	i	CHO-K1 Tl ctr=106*;KCNQ1 pot spec=-18;KCNQ2 pot confirm=15*;Kir2-1 sel=-11;KCNQ2 W236L MoA=i
O=C(CCCCN1CCCCC1)c1ccccc1	0.54	i	x	x
CC1(c2ccccc2)NC(=O)N(N)C1=O (stereo not given)	0.55	i	x	x
CCc1cccc(NS(=O)(=O)c2ccc3c(c2)N(C)CCO3)c1	0.65	i	x	x
COc1cc(/C=C2/SC(=S)N(CC(=O)O)C2=O)ccc1OCC(=O)Nc1ccc(C)c(C)c1	x	i	i	i
CC(C)N(Cc1ccccc1)S(=O)(=O)c1ccc(Cl)nc1	x	i	65%*	i
O=[N+]([O-])c1c(Nc2ccc(O)cc2)cc(Cl)c2nonc12	-10	-10*	66%*	i
COc1ccc(NC(=O)C2CC(=O)N/C(=N/NC(=O)c3ccc(Cl)cc3)S2)cc1 (stereo not given)	0.09	i	x	x
Cc1cccc(/C=N/NC(=O)c2ccccc2OCc2cccc(Br)c2)n1	x	i	x	x
CCOC(=O)c1cc2c(=O)c3ccccc3oc2nc1C	0.29	i	x	x
CCCN(C(=O)c1cccc(S(=O)(=O)N2CCN(C)CC2)c1)c1c(N)n(Cc2ccccc2)c(=O)[nH]c1=O	1.1	i	x	x
COc1ccccc1C(=O)NC(=O)COC(=O)c1cccc(NC(C)=O)c1	4	i	x	x
CCCOc1ccc(NC(=O)CCC(=O)NC(C)c2ccccc2)cc1 (stereo not given)	0.13	i	x	x
O=C(NCc1cccnc1)c1cc2nc(-c3ccc4c(c3)OCO4)cc(C(F)(F)F)n2n1	0.51	i	x	x
O=C(COc1ccc2ccccc2c1)NNC(=O)C(=O)Nc1ccccc1	12*	i	i	i	CHO-K1 Tl ctr=-5;KCNQ1 pot spec=-7;KCNQ2 pot confirm=-10;Kir2-1 sel=-38;KCNQ2 W236L MoA=i
CCNC(=O)/C(=C\c1ccc2c(c1)OCO2)NC(=O)c1ccc(Br)cc1	x	i	x	x
CCC(C)N(C(=O)c1csnn1)C(C(=O)NC1CCCC1)c1c(F)cccc1Cl (stereo not given)	x	i	x	x
